# Compound activity as filed in PubChem BioAssay.
# In the library only some 1.4% were active in any assay of this set; here they are far more common.
# EPAC2 antag = qHTS for Antagonist of cAMP-regulated guanine nucleotide exchange factor 2 (EPAC2): primary screen; EPAC2 GEF exchange of Rap1B-BODIPY-GDP, fluorescence; 0.18% of 360,000 active; Rap guanine nucleotide exchange factor 4 (Homo sapiens), Q8WZA2; Potency, µM (top dose mostly 114 µM), inactives show at the highest dose activity, negative = inhibition, usual class: inhibitors; note: potency is the fitted concentration of half-maximal effect; % is set by controls: 0 for no effect and ±100 for the full control effect; nearly all actives have a fitted effect of over 45% in size
# KCNH2 3.1 block = qHTS for Inhibitors of KCHN2 3.1: Mutant qHTS; activity change, % (tested at about 1.8 µM); 0.95% of 340,000 active; AID 720553, 2013; U2OS KCNH2 3.1, thallium flux FluxOr; active compounds read low; Potassium voltage-gated channel subfamily H member 2, brain isoform KCNH2 3.1 (human);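 active = maximum activity change below -70%; inconclusive = maximum activity change from -70% to -50%; inactive = maximum activity change above -50%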;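 note: thallium influx rate constant from kinetic fluorescence after stimulation buffer; % is set by controls: 0 for no effect and ±100 for the full control effect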
#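 Thallium flux read-out: FluxOr dye with Red40 quencher in HBSS/HEPES, 45 min at RT. Rate constants from kinetic reads were normalized to positive and negative DMSO controls. Cells: U2OS virally expressing the 3.1 isoform.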
# KCNH2 WT inh = qHTS for Inhibitors of KCHN2 3.1: Wildtype qHTS. 0.37% of 340,000 active. activity change, % at 1.84 µM. Voltage-gated inwardly rectifying potassium channel KCNH2 (Homo sapiens), Q12809. U2OS, BacMam KCNH2, thallium flux FluxOr; active compounds read low. AID 720551, 2013;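 active = maximum activity change below -70%; inconclusive = maximum activity change between -70% and -50%; inactive = maximum activity change above -50%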; note: % is set by controls: 0 for no effect and ±100 for the full control effect
# Target sequence (Q12809 whole entry, looked up): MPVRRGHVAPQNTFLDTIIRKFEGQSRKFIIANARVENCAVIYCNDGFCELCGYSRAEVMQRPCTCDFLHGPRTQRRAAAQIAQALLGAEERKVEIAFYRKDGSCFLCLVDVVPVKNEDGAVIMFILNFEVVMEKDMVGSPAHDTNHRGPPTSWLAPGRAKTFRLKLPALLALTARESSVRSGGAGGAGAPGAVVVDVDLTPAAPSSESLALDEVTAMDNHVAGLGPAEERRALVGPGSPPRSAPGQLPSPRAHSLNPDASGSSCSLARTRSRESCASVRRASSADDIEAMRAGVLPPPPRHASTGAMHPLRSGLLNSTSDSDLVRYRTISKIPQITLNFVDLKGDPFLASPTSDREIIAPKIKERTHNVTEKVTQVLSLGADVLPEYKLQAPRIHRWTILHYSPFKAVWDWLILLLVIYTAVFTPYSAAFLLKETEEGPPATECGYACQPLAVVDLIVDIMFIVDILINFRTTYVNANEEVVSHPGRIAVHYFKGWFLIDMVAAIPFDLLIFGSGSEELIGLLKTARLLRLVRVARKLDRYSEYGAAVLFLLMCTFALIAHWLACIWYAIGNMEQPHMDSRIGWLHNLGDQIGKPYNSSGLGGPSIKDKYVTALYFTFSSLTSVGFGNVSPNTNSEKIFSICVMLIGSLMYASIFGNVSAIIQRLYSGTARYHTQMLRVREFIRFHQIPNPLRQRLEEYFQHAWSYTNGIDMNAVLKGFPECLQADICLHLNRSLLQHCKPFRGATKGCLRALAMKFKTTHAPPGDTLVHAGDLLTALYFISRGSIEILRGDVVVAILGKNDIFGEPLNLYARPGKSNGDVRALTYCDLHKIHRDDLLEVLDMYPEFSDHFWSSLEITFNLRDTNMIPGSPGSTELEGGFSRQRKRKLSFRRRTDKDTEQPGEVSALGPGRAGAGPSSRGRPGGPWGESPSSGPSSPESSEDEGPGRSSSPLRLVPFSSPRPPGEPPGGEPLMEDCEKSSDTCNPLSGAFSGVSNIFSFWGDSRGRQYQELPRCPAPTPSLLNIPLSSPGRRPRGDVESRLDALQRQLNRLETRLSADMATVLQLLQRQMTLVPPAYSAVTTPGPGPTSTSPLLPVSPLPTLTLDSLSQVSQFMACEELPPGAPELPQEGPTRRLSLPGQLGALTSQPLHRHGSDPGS
#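 U2OS cells were transduced with wild-type KCNH2 virus (2.03 x 10^8 / mL) for 4 h at room temperature, then cultured overnight at 37 C. Thallium flux was read with FluxOr dye. Rate constants were normalized to DMSO controls.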
# EPAC1 agonist = qHTS for Agonist of cAMP-regulated guanine nucleotide exchange factor 3 (EPAC1): primary screen; Potency, µM (doses to about 154 µM), without a hit: at the top dose activation, most hits filed as activators; 0.073% of 360,000 active; EPAC1 agonist qHTS, biochemical assay; response scale: 100% = response to 6.5 mM cAMP; Rap guanine nucleotide exchange factor 3 (Homo sapiens), O95398; note: potency is the fitted concentration of half-maximal effect; nearly all actives have a fitted effect of over 60% in size
#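 Compounds were pinned as a concentration titration into mixtures of EPAC1 (100 nM), BODIPY-GDP-loaded Rap1B (250 nM) and GDP (50 uM). After 5 min at room temperature, fluorescence was followed for 30 min; activity was scaled to 6.5 mM cAMP.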
# EPAC2 ag = qHTS for Agonist of cAMP-regulated guanine nucleotide exchange factor 4 (EPAC2): primary screen; EPAC2 activation, biochemical qHTS; response scale: 100% = 6.5 mM cAMP response; 0.079% of 360,000 active; AID 720711, 2013; Potency, µM (top dose mostly 154 µM), for the others: top-dose activation, most hits filed as activators; note: potency is the fitted concentration of half-maximal effect; nearly all actives have a fitted effect of over 50% in size
#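 Guanine nucleotide exchange by EPAC2 is measured as reduced fluorescence of BODIPY-GDP once it is released from 250 nM Rap1B. Plates are read kinetically for 30 min at room temperature; results are scaled to 6.5 mM cAMP.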
# EPAC1 antagonist = qHTS for Antagonist of cAMP-regulated guanine nucleotide exchange factor 3 (EPAC1): primary screen; Rap guanine nucleotide exchange factor 3 (Homo sapiens), O95398; EPAC1 GEF assay, Rap1b-BODIPY-GDP exchange fluorescence; Potency, µM (doses to about 115 µM), without a hit: top-dose activity change, negative = inhibition, most hits filed as inhibitors; 0.14% of 360,000 active;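 note: potency is the fitted concentration of half-maximal effect; plate controls were vehicle for no effect and positive control for full effect; nearly all actives have a fitted effect of over 50% in size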
# Active calls of the source: *; i = inactive; ? = inconclusive; nt = no result given. Unless noted, calls come from the whole dose curve; as a rule, active = well fitted curve in the direction sought with a large enough effect; inconclusive = small, poorly fitted or top-dose-only effect, or another doubt; inactive = no such curve, though single readings can be large; an effect the other way counts as inactive or inconclusive.
SMILES,EPAC2 antag,KCNH2 3.1 block,KCNH2 WT inh,EPAC1 agonist,EPAC2 ag,EPAC1 antagonist
CN1CCN(C(=O)C[C@@H]2CC[C@@H]3[C@H](COC[C@@H](O)CN3Cc3cccc(Cl)c3)O2)CC1,-5%,nt,nt,-13%,-3%,-15%
CCCCN1C(=O)c2ccc(C(=O)Nc3ccc(C)c(S(=O)(=O)N(C)C)c3)cc2C1=O,-12%,-74*,6,-3%,-5%,-6%
O=C1c2cccc3c(N4CCCCC4)ccc(c23)C(=O)N1c1cccc(O)c1,79%,-14,-11,?,100µM*,59%
COc1cc2c(=O)n(CC3CCCO3)c(=O)n(CC(=O)Nc3ccccc3)c2cc1OC (stereo not given),5%,-8,-4,-7%,8%,-3%
CC(=O)Nc1ccc(C=NNc2ccc([N+](=O)[O-])cc2S(=O)(=O)Nc2ccccc2C(=O)O)cc1,?,-16,-14,-2%,0%,?
CNC(=O)C(=O)NCC1OCCN1S(=O)(=O)c1ccc(C)cc1 (stereo not given),-6%,-5,-207*,8%,6%,7%
CCCCn1nnnc1C1(C)CCC(=O)N1Cc1ccc(C)cc1 (stereo not given),-7%,nt,nt,0%,5%,-18%
O=C(NCCc1nnc2ccc(SCC(=O)N3CCCC3)nn12)c1ccccc1,4%,-3,4,-6%,2%,-1%
Cc1ccc(C(C(=O)NC2CCCCC2)N(C(=O)CCCC(=O)Nc2ccccn2)c2ccc3c(c2)OCCO3)cc1 (stereo not given),14%,-12,-6,3%,-6%,-10%
Cc1ccc(NC(=O)NCCN2CCCCC2)cc1,0%,-16,20,-5%,2%,8%
COc1ccc(CCC(=O)NNC(=O)Cn2nc(C)cc2C)cc1,1%,-8,-1,-5%,6%,-8%
Cc1nc2c(OCc3ccc(OC(F)F)cc3)cccn2c1N(C)C(=O)CCC1CCCC1,?,nt,nt,-4%,5%,-16%
O=C(NC(=S)Nc1cc([N+](=O)[O-])ccc1Cl)c1ccccc1,-7%,-154*,-168*,9%,15%,4%
O=C(CSc1ccc(Cl)cc1)Nc1ccc(N2CCN(C(=O)c3ccc(Cl)cc3)CC2)cc1,5%,-89*,-133*,1%,-8%,1%
CCOC(=O)N1CCN(C(C(=O)NC2CCCC2)C(C)C)CC1 (stereo not given),0%,nt,nt,8%,2%,7%
CCCN1CCC(=O)N([C@H](CSc2ccccc2)Cc2ccccc2)CC1,6%,?,34,-5%,0%,3%
COc1ccc(C2NC(=S)NC(C)=C2C(=O)N2CCOCC2)cc1 (stereo not given),10%,3,-278*,-3%,4%,-3%
CN1CCC(=O)N([C@H](CSc2ccc(Br)cc2)c2ccccc2)CC1,-15%,-98*,-7,-9%,24%,-29%
COc1cc([N+](=O)[O-])ccc1-c1ccc(/C=C2\C(=O)ON=C2c2ccccc2)o1,50µM*,-8,-18,10%,13%,-12%
Cc1ccc(S(=O)(=O)NCC(=O)N(CCc2ccccc2)CC(=O)NCc2ccco2)cc1,0%,-9,-75*,-8%,-5%,-6%
COc1ccc(/C=C2/SC(=O)N(CCC(=O)Nc3ccc(S(=O)(=O)Nc4nccs4)cc3)C2=O)cc1,-1%,-13,-1,-10%,14%,50µM*
S=c1[nH]nc(Nc2ccc(Cl)cc2)s1,-4%,-91*,12,8%,13%,-10%
